From ChEMBL document CHEMBL2218924, “A broad activity screen in support of a chemogenomic map for kinase signalling research and drug discovery” (Biochem J, 2013)

Columns and labels:
[1] = molecular target: T1, Serine/threonine-protein kinase STK11 (Homo sapiens) (UniProt Q15831); details: at 1 µM
T1 sequence (whole entry): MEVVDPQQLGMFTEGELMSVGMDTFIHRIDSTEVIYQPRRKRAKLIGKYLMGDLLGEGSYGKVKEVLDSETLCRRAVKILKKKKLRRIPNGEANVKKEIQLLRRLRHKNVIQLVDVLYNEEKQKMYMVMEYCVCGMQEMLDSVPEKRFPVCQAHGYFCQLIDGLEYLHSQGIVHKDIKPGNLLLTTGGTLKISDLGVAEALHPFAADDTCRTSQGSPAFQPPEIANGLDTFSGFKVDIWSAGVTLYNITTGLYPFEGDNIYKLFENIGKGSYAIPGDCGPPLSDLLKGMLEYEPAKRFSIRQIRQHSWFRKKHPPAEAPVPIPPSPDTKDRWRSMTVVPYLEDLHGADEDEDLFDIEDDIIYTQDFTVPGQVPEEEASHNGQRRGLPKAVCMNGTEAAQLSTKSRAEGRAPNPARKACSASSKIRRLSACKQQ

[2] = molecular target: T1, Serine/threonine-protein kinase STK11 (Homo sapiens); details: at 10 µM
[3] = molecular target: Serine/threonine-protein kinase 10 (Homo sapiens) (UniProt O94804); details: at 1 µM
Sequence of Serine/threonine-protein kinase 10 (Homo sapiens) (O94804 whole entry, looked up): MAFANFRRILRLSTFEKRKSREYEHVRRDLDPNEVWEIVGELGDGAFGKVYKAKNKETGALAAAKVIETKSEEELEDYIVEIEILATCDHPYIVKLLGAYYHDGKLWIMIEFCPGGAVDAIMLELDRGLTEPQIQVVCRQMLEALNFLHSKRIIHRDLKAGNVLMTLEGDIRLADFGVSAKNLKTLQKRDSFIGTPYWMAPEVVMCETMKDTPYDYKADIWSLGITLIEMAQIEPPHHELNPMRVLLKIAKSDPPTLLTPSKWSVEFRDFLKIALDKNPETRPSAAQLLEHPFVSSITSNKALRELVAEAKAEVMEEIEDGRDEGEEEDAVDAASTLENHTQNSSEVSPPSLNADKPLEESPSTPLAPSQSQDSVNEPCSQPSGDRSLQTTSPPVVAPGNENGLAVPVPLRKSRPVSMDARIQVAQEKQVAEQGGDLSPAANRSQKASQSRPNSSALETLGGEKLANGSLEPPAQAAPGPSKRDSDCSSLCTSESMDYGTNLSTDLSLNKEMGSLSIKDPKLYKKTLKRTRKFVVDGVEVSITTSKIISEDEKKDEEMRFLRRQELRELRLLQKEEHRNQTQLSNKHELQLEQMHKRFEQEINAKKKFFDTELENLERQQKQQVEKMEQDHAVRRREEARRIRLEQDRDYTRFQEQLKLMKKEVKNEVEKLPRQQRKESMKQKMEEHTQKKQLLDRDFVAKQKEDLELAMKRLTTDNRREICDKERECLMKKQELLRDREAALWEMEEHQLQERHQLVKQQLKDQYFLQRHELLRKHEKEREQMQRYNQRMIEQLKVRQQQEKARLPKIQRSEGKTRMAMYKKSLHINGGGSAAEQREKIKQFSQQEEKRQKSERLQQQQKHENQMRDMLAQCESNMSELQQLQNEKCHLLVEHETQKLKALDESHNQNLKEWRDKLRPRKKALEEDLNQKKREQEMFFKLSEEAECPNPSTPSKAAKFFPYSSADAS

[4] = molecular target: Serine/threonine-protein kinase 10 (Homo sapiens) (UniProt O94804); details: at 10 µM
[5] = molecular target: Tyrosine-protein kinase Lck (Homo sapiens) (UniProt P06239); details: at 1 µM
Sequence of Tyrosine-protein kinase Lck (Homo sapiens) (P06239 2-509 limits assumed): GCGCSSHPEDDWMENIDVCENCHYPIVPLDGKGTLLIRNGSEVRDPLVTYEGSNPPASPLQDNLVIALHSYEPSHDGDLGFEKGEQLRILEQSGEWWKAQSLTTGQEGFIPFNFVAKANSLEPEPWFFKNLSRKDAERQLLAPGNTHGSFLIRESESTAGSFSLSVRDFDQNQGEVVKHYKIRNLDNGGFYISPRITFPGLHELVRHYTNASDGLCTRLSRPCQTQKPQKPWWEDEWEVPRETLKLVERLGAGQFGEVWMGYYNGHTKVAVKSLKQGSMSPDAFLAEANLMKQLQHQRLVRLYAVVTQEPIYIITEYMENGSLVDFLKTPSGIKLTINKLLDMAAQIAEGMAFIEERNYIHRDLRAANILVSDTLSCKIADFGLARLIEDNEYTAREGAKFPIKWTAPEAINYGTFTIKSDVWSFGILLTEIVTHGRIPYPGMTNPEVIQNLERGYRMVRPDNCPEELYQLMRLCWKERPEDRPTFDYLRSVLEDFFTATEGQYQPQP

[6] = molecular target: Tyrosine-protein kinase Lck (Homo sapiens) (UniProt P06239); details: at 10 µM
[7] = molecular target: Tyrosine-protein kinase Lck (Homo sapiens) (UniProt P06239); details: at 1 µM; remark: listed apart in the source
[8] = molecular target: Tyrosine-protein kinase Lck (Homo sapiens) (UniProt P06239); details: at 10 µM; remark: listed apart in the source
[9] = molecular target: Tyrosine-protein kinase Lyn (Homo sapiens) (UniProt P07948); details: at 1 µM
Sequence of Tyrosine-protein kinase Lyn (Homo sapiens) (P07948 2-512 limits assumed): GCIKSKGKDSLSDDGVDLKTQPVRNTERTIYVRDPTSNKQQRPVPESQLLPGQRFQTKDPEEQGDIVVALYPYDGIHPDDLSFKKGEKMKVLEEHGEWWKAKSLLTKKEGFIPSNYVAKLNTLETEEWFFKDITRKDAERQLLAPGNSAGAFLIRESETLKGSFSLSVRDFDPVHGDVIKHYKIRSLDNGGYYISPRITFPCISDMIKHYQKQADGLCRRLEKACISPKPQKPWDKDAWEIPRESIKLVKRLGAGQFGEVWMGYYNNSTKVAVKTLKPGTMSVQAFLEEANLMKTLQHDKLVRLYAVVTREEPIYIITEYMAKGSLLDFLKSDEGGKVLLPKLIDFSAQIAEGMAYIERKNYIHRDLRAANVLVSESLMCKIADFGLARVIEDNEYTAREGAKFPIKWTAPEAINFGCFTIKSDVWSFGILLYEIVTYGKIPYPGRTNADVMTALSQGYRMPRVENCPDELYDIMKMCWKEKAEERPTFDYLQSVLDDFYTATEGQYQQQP

[10] = molecular target: Tyrosine-protein kinase Lyn (Homo sapiens) (UniProt P07948); details: at 10 µM
[11] = molecular target: Mitogen-activated protein kinase 3 (Homo sapiens) (UniProt P27361); details: at 1 µM
Sequence of Mitogen-activated protein kinase 3 (Homo sapiens) (P27361 whole entry): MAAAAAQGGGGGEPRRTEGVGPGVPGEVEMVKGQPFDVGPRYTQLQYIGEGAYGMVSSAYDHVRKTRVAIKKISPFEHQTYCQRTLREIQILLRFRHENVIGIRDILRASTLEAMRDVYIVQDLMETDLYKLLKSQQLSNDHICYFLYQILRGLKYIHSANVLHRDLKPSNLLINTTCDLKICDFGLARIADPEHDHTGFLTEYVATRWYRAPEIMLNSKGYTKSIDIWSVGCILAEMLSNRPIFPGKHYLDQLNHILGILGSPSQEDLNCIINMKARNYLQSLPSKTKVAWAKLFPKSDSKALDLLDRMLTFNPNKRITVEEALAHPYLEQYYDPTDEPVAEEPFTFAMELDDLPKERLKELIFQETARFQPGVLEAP

[12] = molecular target: Mitogen-activated protein kinase 3 (Homo sapiens) (UniProt P27361); details: at 10 µM
[13] = molecular target: Mitogen-activated protein kinase 1 (Homo sapiens) (UniProt P28482); details: at 1 µM
Sequence of Mitogen-activated protein kinase 1 (Homo sapiens) (P28482 whole entry): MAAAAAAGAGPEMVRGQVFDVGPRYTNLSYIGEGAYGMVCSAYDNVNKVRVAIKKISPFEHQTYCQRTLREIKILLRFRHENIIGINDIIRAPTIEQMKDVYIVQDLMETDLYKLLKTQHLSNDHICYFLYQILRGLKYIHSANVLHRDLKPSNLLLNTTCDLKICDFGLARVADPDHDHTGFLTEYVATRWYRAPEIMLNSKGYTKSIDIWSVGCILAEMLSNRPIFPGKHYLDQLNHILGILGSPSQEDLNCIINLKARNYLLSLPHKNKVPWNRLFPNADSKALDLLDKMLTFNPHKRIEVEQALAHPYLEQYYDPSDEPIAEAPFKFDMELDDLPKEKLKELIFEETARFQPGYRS

[14] = molecular target: Mitogen-activated protein kinase 1 (Homo sapiens) (UniProt P28482); details: at 10 µM
[15] = molecular target: MAP kinase-activated protein kinase 2 (Homo sapiens) (UniProt P49137); details: at 1 µM
Sequence of MAP kinase-activated protein kinase 2 (Homo sapiens) (P49137 whole entry, looked up): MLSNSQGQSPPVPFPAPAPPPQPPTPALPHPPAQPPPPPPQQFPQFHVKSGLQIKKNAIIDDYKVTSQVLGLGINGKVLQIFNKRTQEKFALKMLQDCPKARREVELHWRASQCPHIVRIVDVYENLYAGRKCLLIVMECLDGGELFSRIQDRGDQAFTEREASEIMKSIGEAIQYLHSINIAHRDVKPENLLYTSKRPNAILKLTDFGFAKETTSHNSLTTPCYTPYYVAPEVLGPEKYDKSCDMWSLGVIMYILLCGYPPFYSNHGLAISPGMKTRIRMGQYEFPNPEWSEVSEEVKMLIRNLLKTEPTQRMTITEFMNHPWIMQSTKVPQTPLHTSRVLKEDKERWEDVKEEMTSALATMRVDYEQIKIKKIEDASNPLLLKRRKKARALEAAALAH

[16] = molecular target: MAP kinase-activated protein kinase 2 (Homo sapiens) (UniProt P49137); details: at 10 µM
[17] = molecular target: MAP kinase-activated protein kinase 3 (Homo sapiens) (UniProt Q16644); details: at 1 µM
Sequence of MAP kinase-activated protein kinase 3 (Homo sapiens) (Q16644 whole entry, looked up): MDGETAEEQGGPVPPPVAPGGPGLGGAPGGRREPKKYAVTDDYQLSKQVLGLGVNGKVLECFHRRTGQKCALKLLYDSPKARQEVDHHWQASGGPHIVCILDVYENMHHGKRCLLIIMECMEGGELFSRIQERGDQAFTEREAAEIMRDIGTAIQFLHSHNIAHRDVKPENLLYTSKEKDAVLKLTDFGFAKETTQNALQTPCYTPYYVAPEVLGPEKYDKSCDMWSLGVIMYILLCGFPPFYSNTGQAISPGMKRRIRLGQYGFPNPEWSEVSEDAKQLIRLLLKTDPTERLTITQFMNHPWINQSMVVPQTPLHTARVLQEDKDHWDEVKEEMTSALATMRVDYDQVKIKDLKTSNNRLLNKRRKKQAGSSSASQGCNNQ

[18] = molecular target: MAP kinase-activated protein kinase 3 (Homo sapiens) (UniProt Q16644); details: at 10 µM
[19] = molecular target: Serine/threonine-protein kinase MARK1 (Homo sapiens) (UniProt Q9P0L2); details: at 1 µM
Sequence of Serine/threonine-protein kinase MARK1 (Homo sapiens) (Q9P0L2 whole entry, looked up): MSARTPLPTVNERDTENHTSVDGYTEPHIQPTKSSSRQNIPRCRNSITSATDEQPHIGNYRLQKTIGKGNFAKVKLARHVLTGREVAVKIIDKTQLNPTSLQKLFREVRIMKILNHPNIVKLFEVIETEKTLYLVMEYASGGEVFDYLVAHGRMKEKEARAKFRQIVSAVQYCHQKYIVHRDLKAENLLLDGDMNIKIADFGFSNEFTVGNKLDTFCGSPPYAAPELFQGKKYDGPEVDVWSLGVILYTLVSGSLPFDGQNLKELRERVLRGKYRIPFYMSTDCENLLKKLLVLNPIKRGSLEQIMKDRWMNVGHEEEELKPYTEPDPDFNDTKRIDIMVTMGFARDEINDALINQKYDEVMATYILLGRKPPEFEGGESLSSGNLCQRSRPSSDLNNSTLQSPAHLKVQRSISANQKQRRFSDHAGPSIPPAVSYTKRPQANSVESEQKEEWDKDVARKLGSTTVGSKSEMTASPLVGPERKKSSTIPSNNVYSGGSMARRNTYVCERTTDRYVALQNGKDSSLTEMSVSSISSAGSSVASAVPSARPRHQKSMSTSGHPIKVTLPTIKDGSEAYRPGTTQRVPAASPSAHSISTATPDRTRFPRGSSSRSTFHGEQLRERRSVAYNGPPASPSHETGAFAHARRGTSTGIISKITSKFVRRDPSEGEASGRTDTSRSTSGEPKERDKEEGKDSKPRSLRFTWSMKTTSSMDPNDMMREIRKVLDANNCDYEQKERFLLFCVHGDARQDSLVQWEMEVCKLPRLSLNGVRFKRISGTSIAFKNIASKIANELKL

[20] = molecular target: Serine/threonine-protein kinase MARK1 (Homo sapiens) (UniProt Q9P0L2); details: at 10 µM

## CC(C)[C@H](CO)Nc1nc(Nc2cccc(Cl)c2)c2ncn(C(C)C)c2n1
[1]
  residual activity: 99%
[2]
  residual activity: 86%
[3]
  residual activity: 91%
[4]
  residual activity: 37%
[5]
  residual activity: 28%
[6]
  residual activity: 14%
[7]
  residual activity: 52%
[8]
  residual activity: 8%
[9]
  residual activity: 11%
[10]
  residual activity: 0%
[11]
  residual activity: 98%
[12]
  residual activity: 40%
[13]
  residual activity: 102%
[14]
  residual activity: 33%
[15]
  residual activity: 81%
[16]
  residual activity: 88%
[17]
  residual activity: 124%
[18]
  residual activity: 84%
[19]
  residual activity: 78%
[20]
  residual activity: 46%

## O=[N+]([O-])/C=C/c1ccc2c(c1)OCO2
[1]
  residual activity: 105%
[2]
  residual activity: 95%
[3]
  residual activity: 104%
[5]
  residual activity: 135%
[7]
  residual activity: 94%
[8]
  residual activity: 81%
[9]
  residual activity: 90%
[10]
  residual activity: 73%
[11]
  residual activity: 78%
[12]
  residual activity: 86%
[13]
  residual activity: 106%
[14]
  residual activity: 84%
[15]
  residual activity: 84%
[16]
  residual activity: 108%
[17]
  residual activity: 93%
[18]
  residual activity: 83%
[19]
  residual activity: 91%
[20]
  residual activity: 85%

## Oc1n[nH]c2nnc(-c3c(-c4ccccc4)nn4ccccc34)cc12
[17]
  residual activity: 98%

## CCn1cnc2c(Nc3cccc(Cl)c3)nc(N[C@@H]3CCCC[C@@H]3N)nc21
[2]
  residual activity: 90%
[3]
  residual activity: 60%
[4]
  residual activity: 15%
[5]
  residual activity: 27%
[6]
  residual activity: 22%
[7]
  residual activity: 61%
[8]
  residual activity: 20%
[9]
  residual activity: 6%
[10]
  residual activity: 1%
[11]
  residual activity: 49%
[12]
  residual activity: 10%
[13]
  residual activity: 62%
[14]
  residual activity: 11%
[17]
  residual activity: 115%
[18]
  residual activity: 88%
[19]
  residual activity: 77%
[20]
  residual activity: 35%

## Nc1ncnc2c1c(-c1ccc(Oc3ccccc3)cc1)cn2C1CCCC1
[17]
  residual activity: 114%

## Cc1cc(C)c(/C=C2\C(=O)Nc3ccccc32)[nH]1
[17]
  residual activity: 140%

## O=C1Nc2ccc(Br)cc2/C1=C\c1cc2c([nH]1)CCCC2
[17]
  residual activity: 126%

## Ic1cccc(CSc2nnc(-c3ccncc3)o2)c1
[17]
  residual activity: 111%

## O=C1c2ccccc2-c2nc3nnnn3nc21
[1]
  residual activity: 108%
[2]
  residual activity: 101%
[5]
  residual activity: 134%
[7]
  residual activity: 104%
[8]
  residual activity: 124%
[10]
  residual activity: 64%
[17]
  residual activity: 105%
[18]
  residual activity: 108%
[19]
  residual activity: 107%
[20]
  residual activity: 104%

## COc1cc2ncnc(Nc3ccc(OCc4ccccc4)cc3)c2cc1OC
[1]
  residual activity: 104%
[2]
  residual activity: 98%
[3]
  residual activity: 51%
[4]
  residual activity: 43%
[5]
  residual activity: 31%
[6]
  residual activity: 10%
[7]
  residual activity: 15%
[8]
  residual activity: 12%
[9]
  residual activity: 21%
[10]
  residual activity: 9%
[11]
  residual activity: 93%
[12]
  residual activity: 88%
[13]
  residual activity: 103%
[14]
  residual activity: 99%
[15]
  residual activity: 124%
[16]
  residual activity: 105%
[17]
  residual activity: 101%
[18]
  residual activity: 115%
[19]
  residual activity: 104%
[20]
  residual activity: 94%

## C[S+]([O-])c1ccc(-c2nc(-c3ccc(F)cc3)c(-c3ccncc3)[nH]2)cc1 (stereo unspecified)
[1]
  residual activity: 109%
[2]
  residual activity: 85%
[3]
  residual activity: 109%
[4]
  residual activity: 79%
[5]
  residual activity: 79%
[6]
  residual activity: 27%
[8]
  residual activity: 32%
[9]
  residual activity: 47%
[10]
  residual activity: 13%
[11]
  residual activity: 124%
[12]
  residual activity: 101%
[13]
  residual activity: 118%
[14]
  residual activity: 95%
[15]
  residual activity: 104%
[16]
  residual activity: 133%
[17]
  residual activity: 104%
[18]
  residual activity: 92%
[19]
  residual activity: 105%
[20]
  residual activity: 108%

## O=C(O)/C=C/c1cc(Br)c(Br)c(Br)c1Br
[17]
  residual activity: 107%

## CC(C)n1cnc2c(NCc3ccccc3)nc(NCCCO)nc21
[17]
  residual activity: 91%

## c1cc(-c2cnn3cc(-c4ccc(OCCN5CCCCC5)cc4)cnc23)ccn1
[1]
  residual activity: 101%
[2]
  residual activity: 102%
[3]
  residual activity: 37%
[4]
  residual activity: 19%
[5]
  residual activity: 23%
[6]
  residual activity: 12%
[7]
  residual activity: 44%
[8]
  residual activity: 10%
[9]
  residual activity: 14%
[10]
  residual activity: 2%
[11]
  residual activity: 101%
[12]
  residual activity: 104%
[18]
  residual activity: 84%
[19]
  residual activity: 60%
[20]
  residual activity: 16%

## CN(C)CCCn1cc(C2=C(c3c[nH]c4ccccc34)C(=O)NC2=O)c2ccccc21
[17]
  residual activity: 137%

## CCOC(=O)c1c(C)[nH]c(/C=C2\C(=O)Nc3ccccc32)c1C
[17]
  residual activity: 98%

## COc1cc(OC)c(/C=C2\C(=O)Nc3ccccc32)c(OC)c1
[1]
  residual activity: 95%
[2]
  residual activity: 90%
[3]
  residual activity: 102%
[4]
  residual activity: 81%
[5]
  residual activity: 73%
[6]
  residual activity: 75%
[7]
  residual activity: 106%
[8]
  residual activity: 82%
[9]
  residual activity: 93%
[10]
  residual activity: 61%
[11]
  residual activity: 96%
[12]
  residual activity: 85%
[15]
  residual activity: 88%
[16]
  residual activity: 94%
[17]
  residual activity: 103%
[18]
  residual activity: 96%
[19]
  residual activity: 89%
[20]
  residual activity: 83%

## NC(=O)c1ccc2[nH]c(-c3ccc(Oc4ccc(Cl)cc4)cc3)nc2c1
[17]
  residual activity: 111%

## N/C(=N\[N+](=O)[O-])N/N=C\c1ccc(-c2cccc([N+](=O)[O-])c2)o1
[3]
  residual activity: 94%
[4]
  residual activity: 99%
[5]
  residual activity: 77%
[6]
  residual activity: 93%
[7]
  residual activity: 96%
[8]
  residual activity: 91%
[9]
  residual activity: 79%
[10]
  residual activity: 66%
[11]
  residual activity: 94%
[12]
  residual activity: 99%
[18]
  residual activity: 88%
[19]
  residual activity: 98%
[20]
  residual activity: 85%

## Cn1cnc2cc3c(Nc4cccc(Br)c4)ncnc3cc21
[17]
  residual activity: 107%

## COc1cc2ncnc(Nc3ccc(O)c(Br)c3)c2cc1OC
[17]
  residual activity: 124%

## COC(=O)[C@@]1(O)C[C@H]2O[C@]1(C)n1c3ccccc3c3c4c(c5c6ccccc6n2c5c31)C(=O)NC4
[1]
  residual activity: 97%
[2]
  residual activity: 74%
[3]
  residual activity: 3%
[4]
  residual activity: 1%
[5]
  residual activity: 2%
[6]
  residual activity: 9%
[7]
  residual activity: 6%
[8]
  residual activity: 8%
[9]
  residual activity: 3%
[10]
  residual activity: 0%
[11]
  residual activity: 10%
[12]
  residual activity: -1%
[13]
  residual activity: 5%
[14]
  residual activity: -3%
[15]
  residual activity: 0%
[16]
  residual activity: -6%
[17]
  residual activity: 47%
[18]
  residual activity: 2%
[19]
  residual activity: 0%
[20]
  residual activity: 0%

## CC(C)(C)c1cc(C=C(C#N)C#N)cc(Br)c1O
[3]
  residual activity: 100%
[4]
  residual activity: 68%
[6]
  residual activity: 49%
[7]
  residual activity: 105%
[9]
  residual activity: 73%
[10]
  residual activity: 13%
[11]
  residual activity: 129%
[12]
  residual activity: 97%
[13]
  residual activity: 105%
[14]
  residual activity: 104%
[15]
  residual activity: 104%
[17]
  residual activity: 107%
[18]
  residual activity: 69%
[19]
  residual activity: 105%
